From PubChem BioAssay AID2071 (Sanford-Burnham Center for Chemical Genomics, 2009)
In all, about 280,000 compounds went through this assay and about 1,700 (0.61%) were called active. Rule as the data show it: active = inhibition mostly above about 24% (no sharp cut-off); inactive = mostly below about 32%. The list comes from a sample in which actives are over-represented; it also holds similar structures and randomly drawn compounds.

Assay: NALP1 inflammasome inhibitors in reconstituted yeast, colorimetric, S. cerevisiae, triplicate retest (AID 2071)
Conditions: S. cerevisiae NALP1/ASC/caspase-1 growth, X-gal OD620, 72 h, stronger effect = higher value

With `CCCCCCCCCCCCn1ccc(=N)cc1` the inhibition (at 10 µM unless noted) was 92.4% (active).

For `O=C(N/N=C/c1c(O)n(C2CC2)c(=S)[nH]c1=O)c1ccccc1`, the inhibition (at 10 µM unless noted) was -16.2% (inactive).

In the case of `COc1ccc(CNCCc2c[nH]c3ccccc23)cc1OC`, the inhibition (at 10 µM unless noted) is reported as -6% (inactive).

With `CCN1CCN(Cc2cc(OC)c3c(c2)OCO3)CC1` the inhibition (at 10 µM unless noted) was -2.2% (inactive).

In the case of `CC(C)(C)c1ccc(OC(=O)N2CCCCC2)cc1`, the inhibition (at 10 µM unless noted) is reported as 41% (active).

With `CN1CCN(C(=O)COc2ccc(C(C)(C)C)cc2Br)CC1` the inhibition (at 10 µM unless noted) was 8.8% (inactive).

In the case of `O=C(Nc1cccc(OC(=O)N2CCCCC2)c1)N1CCOCC1`, the inhibition (at 10 µM unless noted) is reported as -35.9% (inactive).

For `Cc1ccc(S(=O)(=O)N(C)c2ccc(C(=O)NCC3(N(C)C)CCCCC3)cc2)cc1`, the inhibition (at 10 µM unless noted) was 9.8% (inactive).

For `COc1ccc(CNCCc2ccc3c(c2)OCO3)c(OC)c1OC`, the inhibition (at 10 µM unless noted) was 30.6% (inactive).

With `CC(C)c1ccc(OCC(=O)N2CCCN(C)CC2)cc1` the inhibition (at 10 µM unless noted) was 3.6% (inactive).

For `C=CCN1C(=O)NC(=O)/C(=C/c2ccc(OCC(=O)Nc3ccc(C)cc3)cc2)C1=O`, the inhibition (at 10 µM unless noted) was 25% (inactive).

In the case of `CCN1CCN(c2nc3c(c(=O)[nH]2)CCC3)CC1`, the inhibition (at 10 µM unless noted) is reported as 25.1% (inactive).

For `CN(C)/C=C(\C=[N+](C)C)c1[nH]ncc1[N+](=O)[O-]`, the inhibition (at 10 µM unless noted) was 35.3% (active).

With `CCN(CC)C(=O)c1ccc(NC(=O)c2sccc2-c2ccccc2)cc1` the inhibition (at 10 µM unless noted) was 1% (inactive).

In the case of `O=C(N/N=C/c1c(O)n(C2CC2)c(=S)[nH]c1=O)c1ccccc1Cl`, the inhibition (at 10 µM unless noted) is reported as 3.2% (inactive).

For `Clc1ccc2nc3c(c(-c4ccccc4)c2c1)CNCC3`, the inhibition (at 10 µM) was 45% (active) and the inhibition (triplicate retest, at 20 µM) was 66.3%.

For `COc1ccc2[nH]c3c(c2c1)CCN[C@H]3C`, the inhibition (at 10 µM unless noted) was 14.7% (inactive).

With `COc1ccc(N=Cc2c(O)n(C)c(=O)[nH]c2=O)cc1` the inhibition (at 10 µM unless noted) was 12.7% (inactive).

For `CN(c1ccccc1)c1ccc([N+](=O)[O-])c2nonc12`, the inhibition (at 10 µM unless noted) was -7.2% (inactive).

In the case of `Cc1nc2ccccc2c(=O)n1-c1ccc(Cl)cc1Cl`, the inhibition (at 10 µM unless noted) is reported as 11.2% (inactive).
